This passage reports growth results from PubChem BioAssay (NCI).

The panel holds about 83,000 compounds, 20% with a hit somewhere; the sample as a whole holds those more often.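 Results are percent growth after 48 hours of single-concentration exposure. 100 means growth as in untreated cells, lower positive values show inhibition; negative values down to -100 show cell death.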 Values without a mark were called inactive. Calls of active or inactive are those of the source. How the source made its calls: active means growth percent below 10; inactive means the rest.

Among the test systems are NCI-H23 lung; NCI-H226 lung; HOP-62 NSCLC; NCI-H460 lung; HOP-92 NSCLC; NCI-H522 lung; A549/ATCC NSCLC; 786-0 renal; COLO 205 colon.
Common to all, as to experiment: NCI-60 one-dose screen, 48 h (100 = growth as untreated, 0 = no growth, -100 = all killed)
Details in all cases: 10 µM unless noted

On to `O=C1c2c(c3c4cccc(F)c4[nH]c3c3ccc4ccccc4c23)C(=O)N1O`, for which the growth in the assay with NCI-H23 lung was 56.2%; in the assay with NCI-H226 lung it was 54.1%; in the assay on HOP-62 NSCLC, 63.2%; in the assay with NCI-H460 lung, 10.9%; with HOP-92 NSCLC, 79.1%; with NCI-H522 lung, 30%. Besides, the results for the growth in the assay on A549/ATCC NSCLC, in the assay on 786-0 renal and in the assay with COLO 205 colon were 65.7%, 70.7% and 57.4%, respectively.

For the molecule `CCCCCC(=O)Oc1ccc(/C(=C(/C)Cc2ccc(OC)cc2)c2ccc(OCCCN(C)C)cc2)cc1`, the growth was 76.7% in the assay on NCI-H23 lung; 93.3% with NCI-H226 lung; 80.4% in the assay on HOP-62 NSCLC; 69.6% in the assay on NCI-H460 lung; 73.4% in the assay on HOP-92 NSCLC; 98.1% with NCI-H522 lung. Further, the growth in the assay with A549/ATCC NSCLC was 76.1%; with 786-0 renal it was 58.4%; in the assay on COLO 205 colon, 55.6%.

For the molecule `COc1cc(/C=C/C(=O)c2nc3cc(F)ccc3nc2C)cc(OC)c1OC`, the growth with NCI-H23 lung is 64.6%; in the assay on NCI-H226 lung, 103%; with HOP-62 NSCLC it was 106%; with NCI-H460 lung, 53.5%; in the assay on HOP-92 NSCLC it was 48.9%; with NCI-H522 lung it was 70.3%. The growth was 65% with A549/ATCC NSCLC, 75.7% in the assay on 786-0 renal and 82% in the assay with COLO 205 colon.

`CCCOc1ccc(/C=N/Nc2cc(C)nc3ccc(Br)cc23)cc1`: the growth was 86.9% with NCI-H23 lung; 93.3% with NCI-H226 lung; 92.7% in the assay with HOP-62 NSCLC; 70.5% in the assay on NCI-H460 lung; 67.9% in the assay on HOP-92 NSCLC; 101% with NCI-H522 lung. Further, the growth in the assay with A549/ATCC NSCLC is 94.6%; in the assay on 786-0 renal it was 100%; in the assay with COLO 205 colon, 44.8%.

For `O=C(CCN1CCCC1)Nc1ccc2c(NCCc3ccccc3)c3ccccc3nc2c1`, the growth in the assay on NCI-H23 lung was -40.2% (active); with NCI-H226 lung it was -19.8% (active); in the assay on HOP-62 NSCLC, -9.1% (active); with NCI-H460 lung, -64.8% (active); with HOP-92 NSCLC, -14.5% (active); in the assay with NCI-H522 lung, -33.4% (active). The growth in the assay on A549/ATCC NSCLC is -5.65% (active); in the assay on 786-0 renal it was -12.4% (active); in the assay on COLO 205 colon, -37.5% (active).

Take `COc1cc(CC(=O)n2ncc3ccc(N)cc32)cc(OC)c1OC`: the growth was 91.4% in the assay with NCI-H23 lung; 94.9% in the assay on NCI-H226 lung; 94.8% in the assay with HOP-62 NSCLC; 102% in the assay with NCI-H460 lung; 99% in the assay with HOP-92 NSCLC; 85.6% with NCI-H522 lung. Also, the growth was 98.9% in the assay on A549/ATCC NSCLC, 97.5% with 786-0 renal and 109% in the assay with COLO 205 colon.

Consider `NC(=O)Nc1ccc(-n2cnc3cc(-c4ccc(O)cc4)ccc32)cc1`, for which the growth in the assay with NCI-H23 lung was 103%; in the assay on NCI-H226 lung it was 110%; in the assay with HOP-62 NSCLC, 104%; in the assay on NCI-H460 lung it was 102%; with HOP-92 NSCLC, 149%; in the assay with NCI-H522 lung, 73.3%. Moreover, the growth in the assay with A549/ATCC NSCLC is 96.8%; with 786-0 renal it was 109%; in the assay on COLO 205 colon, -20.8% (active).

Take `Cc1nc(N)nc(N[C@@H](C)c2nc3cccc(NCc4ccc(C(=O)NO)cc4)c3c(=O)n2-c2ccccc2)n1`: the growth in the assay with NCI-H23 lung is 63.9%; with NCI-H226 lung it was 81%; in the assay with HOP-62 NSCLC, 75.1%; in the assay on NCI-H460 lung it was 76.3%; with HOP-92 NSCLC it was 50.1%; with NCI-H522 lung it was 35.3%. The growth was 90.5% with A549/ATCC NSCLC, 93.9% with 786-0 renal and 47.3% in the assay with COLO 205 colon.

With `CCCCC/C=C/C(C)=C/C1CC(C)C/C=C/CCC(O)C(OC(N)=O)CCC(C)CC(O)C(C)C(=O)O1` (stereo not drawn), the growth with NCI-H23 lung was 97.6%; in the assay with NCI-H226 lung, 104%; in the assay on HOP-62 NSCLC it was 82.7%; in the assay on NCI-H460 lung, 67%; in the assay on HOP-92 NSCLC, 24.5%; in the assay with NCI-H522 lung, 79.2%. In addition, the growth with A549/ATCC NSCLC was 85%; with 786-0 renal, 77.9%; with COLO 205 colon, 121%.

Turning to `Cc1cc2nc3c4cc([N+](=O)[O-])ccc4n(CCN(C)C)c3nc2cc1C`, the growth in the assay on NCI-H23 lung is -26.8% (active); in the assay on NCI-H226 lung, -25.3% (active); in the assay on HOP-62 NSCLC, 5.3% (active); in the assay on NCI-H460 lung, 1.25% (active); with HOP-92 NSCLC it was -10.7% (active); with NCI-H522 lung, -17% (active). Moreover, the growth in the assay on A549/ATCC NSCLC was -45.8% (active); in the assay on 786-0 renal, 5.9% (active); in the assay with COLO 205 colon it was -42.3% (active).

As to `COc1cc(F)c(/C=C/c2cc(/C=C/c3cc(OC)c(OC)cc3F)on2)cc1OC`, the growth with NCI-H23 lung is 79.4%; in the assay on NCI-H226 lung, 56.8%; in the assay on HOP-62 NSCLC, 107%; in the assay on NCI-H460 lung it was 72.1%; with HOP-92 NSCLC, 88.4%; in the assay on A549/ATCC NSCLC, 81.3%. The growth with 786-0 renal was 87.3%; in the assay on COLO 205 colon, 80%.

Regarding `COc1ccc(C(=O)CSc2nc(-c3cc(OC)ccc3OC)cc(-c3ccc(Cl)cc3)c2C#N)cc1`, the growth with NCI-H23 lung was 44.1%; in the assay with NCI-H226 lung, -2.99% (active); in the assay on HOP-62 NSCLC, 39.9%; in the assay on NCI-H460 lung, 25.4%; with HOP-92 NSCLC, 43.9%; with NCI-H522 lung it was 27.6%. Also, the growth in the assay with A549/ATCC NSCLC was 56.5%; in the assay on 786-0 renal, 23.7%; in the assay on COLO 205 colon, 65.2%.

As to `CCN(CC)CCOc1ccc(NC(=O)C(C(C)C)N2C(=O)/C(=C/c3ccc(Br)cc3)SC2=S)cc1` (stereo not drawn), the growth was 94.6% in the assay on NCI-H23 lung; 90% in the assay on NCI-H226 lung; 104% in the assay on HOP-62 NSCLC; 16.2% in the assay with NCI-H460 lung; 78.8% with HOP-92 NSCLC; 96.3% in the assay with NCI-H522 lung. The growth is 16.6% in the assay with A549/ATCC NSCLC and 92.1% in the assay on COLO 205 colon.

As to `CCCCN1C=CCN(CCCC)C1`, the growth was 65.4% in the assay with NCI-H23 lung; 82.9% with NCI-H226 lung; 84.1% in the assay with HOP-62 NSCLC; 50.1% in the assay with NCI-H460 lung; 50.2% in the assay on HOP-92 NSCLC; 47.7% in the assay on NCI-H522 lung. Moreover, the growth is 66.7% in the assay with A549/ATCC NSCLC, 73.9% with 786-0 renal and 30.4% with COLO 205 colon.

As to `NC(=NCc1ccccc1)C(N=Nc1ccccc1)C(=O)NCc1ccccc1` (stereo not drawn), the growth in the assay with NCI-H23 lung was 65.3%; in the assay with NCI-H226 lung it was 109%; with HOP-62 NSCLC, 92.2%; with NCI-H460 lung it was 50.1%; in the assay with HOP-92 NSCLC, 99%; in the assay with NCI-H522 lung, 63.4%. For the same molecule, the growth in the assay on A549/ATCC NSCLC is 1.29% (active); with 786-0 renal, 92.4%; with COLO 205 colon, 79.5%.
